# Experimental data reported in PubChem BioAssay (NCATS).
# A number with no mark means an inactive call. Inconclusive results are not listed. A call without a number means that no potency is given here. Activity calls are given as the source filed them. Unless noted, calls come from the whole dose curve; as a rule, active = well fitted curve in the direction sought with a large enough effect; inconclusive = small, poorly fitted or top-dose-only effect, or another doubt; inactive = no such curve, though single readings can be large; an effect the other way counts as inactive or inconclusive.
# Tests used:
# [1] = target: Glucocorticoid receptor (Homo sapiens) (UniProt P04150); experiment: GR-GFP Redistribution (AID 450;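 active = compounds whose dose series gives a full or clear partial fitted curve of increased nuclear translocation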; note: potency is the fitted concentration of half-maximal effect); details: U2OS GR-GFP nuclear translocation, laser cytometry, 2 h
# [2] = tested on: ATS189; experiment: qHTS profiling for inhibitors of Plasmodium falciparum proliferation (AID 504749); note: nearly all actives have a fitted effect of over 60% in size; note: potency is the fitted concentration of half-maximal effect; details: P. falciparum in erythrocytes, SYBR Green DNA, 72 h; series mostly up to 12.8 µM
# Method in brief: (§1)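 Each compound contacts P. falciparum-infected red blood cells for 72 h at 37 C; lysis buffer (Tris, EDTA, saponin, Triton X, SYBR Green I) is added and fluorescence measured next morning; values normalized to controls.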
# [3] = tested on: CP250; experiment: as above; details: P. falciparum in erythrocytes, SYBR Green DNA, 72 h; series mostly up to 12.8 µM
# Method in brief: as §1
# [4] = tested on: CP266; experiment: as above; details: P. falciparum in erythrocytes, SYBR Green DNA, 72 h; series mostly up to 12.8 µM
# Method in brief: as §1
# [5] = tested on: CP315; experiment: as above; details: P. falciparum in erythrocytes, SYBR Green DNA, 72 h; series mostly up to 12.8 µM
# Method in brief: as §1
# [6] = tested on: HB3; experiment: as above; details: P. falciparum in erythrocytes, SYBR Green DNA, 72 h; series mostly up to 12.8 µM
# Method in brief: as §1
# [7] = tested on: PAD; experiment: as above; details: P. falciparum in erythrocytes, SYBR Green DNA, 72 h; series mostly up to 12.8 µM
# Method in brief: as §1
# [8] = S16 Schwann cell viability assay (CellTiter-Glo assay) (AID 624031); details: S16 rat Schwann cells viability, 24 h; series mostly up to 25.7 µM;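 note: native untransfected S16 rat Schwann cells; cellular ATP luminescence as a viability measure; nearly all actives have a fitted effect of over 70% in size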
# Method in brief: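 Rat S16 Schwann cells without reporter constructs received compound or DMSO for 24 h at 37 °C under 5% CO2. Cellular ATP was then quantified by CellTiter-Glo luminescence, with vehicle wells defined as 0% activity and cell-free wells as reference.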
# [9] = tested on: ATS95; experiment: qHTS profiling for inhibitors of Plasmodium falciparum proliferation (AID 504749); note: nearly all actives have a fitted effect of over 60% in size; note: potency is the fitted concentration of half-maximal effect; details: P. falciparum in erythrocytes, SYBR Green DNA, 72 h; series mostly up to 12.8 µM
# Method in brief: as §1
# [10] = tested on: CP194; experiment: as above; details: P. falciparum in erythrocytes, SYBR Green DNA, 72 h; series mostly up to 12.8 µM
# Method in brief: as §1
# [11] = tested on: CP201; experiment: as above; details: P. falciparum in erythrocytes, SYBR Green DNA, 72 h; series mostly up to 12.8 µM
# Method in brief: as §1
# [12] = tested on: CP237; experiment: as above; details: P. falciparum in erythrocytes, SYBR Green DNA, 72 h; series mostly up to 12.8 µM
# Method in brief: as §1
# [13] = tested on: DIV17; experiment: as above; details: P. falciparum in erythrocytes, SYBR Green DNA, 72 h; series mostly up to 12.8 µM
# Method in brief: as §1
# [14] = tested on: GB4; experiment: as above; details: P. falciparum in erythrocytes, SYBR Green DNA, 72 h; series mostly up to 12.8 µM
# Method in brief: as §1
# [15] = tested on: P94_40; experiment: as above; details: P. falciparum in erythrocytes, SYBR Green DNA, 72 h; series mostly up to 12.8 µM
# Method in brief: as §1
# [16] = tested on: TAB109; experiment: as above; details: P. falciparum in erythrocytes, SYBR Green DNA, 72 h; series mostly up to 12.8 µM
# Method in brief: as §1
# [17] = tested on: TAB165; experiment: as above; details: P. falciparum in erythrocytes, SYBR Green DNA, 72 h; series mostly up to 12.8 µM
# Method in brief: as §1
# [18] = tested on: CP260; experiment: as above; details: P. falciparum in erythrocytes, SYBR Green DNA, 72 h; series mostly up to 12.8 µM
# Method in brief: as §1
# [19] = tested on: CP286; experiment: as above; details: P. falciparum in erythrocytes, SYBR Green DNA, 72 h; series mostly up to 12.8 µM
# Method in brief: as §1
# [20] = tested on: P93_24; experiment: as above; details: P. falciparum in erythrocytes, SYBR Green DNA, 72 h; series mostly up to 12.8 µM
# Method in brief: as §1
# Chain of Glucocorticoid receptor (Homo sapiens) (P04150 whole entry, looked up): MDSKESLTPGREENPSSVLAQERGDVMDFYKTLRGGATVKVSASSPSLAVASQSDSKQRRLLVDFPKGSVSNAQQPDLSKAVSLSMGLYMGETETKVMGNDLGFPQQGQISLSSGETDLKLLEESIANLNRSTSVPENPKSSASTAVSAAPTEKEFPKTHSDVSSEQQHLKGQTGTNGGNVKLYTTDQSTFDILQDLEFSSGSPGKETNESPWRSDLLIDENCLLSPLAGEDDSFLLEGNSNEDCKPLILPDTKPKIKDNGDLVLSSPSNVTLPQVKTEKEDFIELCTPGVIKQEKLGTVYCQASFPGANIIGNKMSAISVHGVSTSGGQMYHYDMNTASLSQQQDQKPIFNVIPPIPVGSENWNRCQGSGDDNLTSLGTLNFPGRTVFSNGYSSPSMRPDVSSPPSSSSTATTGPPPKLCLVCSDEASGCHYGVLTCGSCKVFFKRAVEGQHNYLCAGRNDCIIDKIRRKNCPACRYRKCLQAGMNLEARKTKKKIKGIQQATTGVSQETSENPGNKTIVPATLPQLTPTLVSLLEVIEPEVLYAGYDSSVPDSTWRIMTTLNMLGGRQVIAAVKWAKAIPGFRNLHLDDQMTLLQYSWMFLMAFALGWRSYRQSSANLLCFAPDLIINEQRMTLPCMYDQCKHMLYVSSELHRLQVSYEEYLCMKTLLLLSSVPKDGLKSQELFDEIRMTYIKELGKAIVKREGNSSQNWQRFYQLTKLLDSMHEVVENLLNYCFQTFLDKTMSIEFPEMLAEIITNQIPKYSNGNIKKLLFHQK
smiles,measurement,setting,value
COc1c2c(nc3ccccc13)O[C@H]([C@@](C)(O)CO)C2,Potency,[1],> 20.6 µM
CN1CCC[C@@H](CC2c3ccccc3Sc3ccccc32)C1,Potency,[1],> 20.6 µM
same,Potency,[2],inactive
same,Potency,[3],inactive
same,Potency,[4],inactive
same,Potency,[5],inactive
same,Potency,[6],inactive
same,Potency,[7],inactive
Cc1ccnc(N)c1,Potency,[1],> 46 µM
CCC(=O)[C@@]1(C)[C@H](C)C[C@@H]2[C@@H]3CCC4=CC(=O)C=C[C@@]4(C)[C@H]3[C@H](O)C[C@]21C,Potency,[1],0.000592 µM (active)
same,outcome,[8],inactive
same,Potency,[2],inactive
same,Potency,[9],inactive
same,Potency,[10],inactive
same,Potency,[11],inactive
same,Potency,[12],3.55 µM (active)
same,Potency,[3],inactive
same,Potency,[4],inactive
same,Potency,[5],inactive
same,Potency,[13],inactive
same,Potency,[14],inactive
same,Potency,[6],inactive
same,Potency,[15],inactive
same,Potency,[7],inactive
same,Potency,[16],inactive
same,Potency,[17],inactive
COc1ccc([C@@H]2CC(=O)c3c(O)cc(O[C@H]4O[C@@H](CO[C@H]5O[C@@H](C)[C@@H](O)[C@@H](O)[C@@H]5O)[C@@H](O)[C@@H](O)[C@@H]4O)cc3O2)cc1O,Potency,[1],> 20.6 µM
same,outcome,[8],inactive
same,Potency,[2],inactive
same,Potency,[9],inactive
same,Potency,[10],inactive
same,Potency,[11],inactive
same,Potency,[12],inactive
same,Potency,[3],inactive
same,Potency,[18],inactive
same,Potency,[4],inactive
same,Potency,[19],inactive
same,Potency,[5],inactive
same,Potency,[13],inactive
same,Potency,[14],inactive
same,Potency,[6],inactive
same,Potency,[20],inactive
same,Potency,[15],inactive
same,Potency,[7],inactive
same,Potency,[16],inactive
same,Potency,[17],inactive
COC(=O)C1=C(C)NC(C)=C(C(=O)OC(C)C)[C@H]1c1cccc2nonc12,Potency,[1],> 20.6 µM
same,outcome,[8],inactive
same,Potency,[3],inactive
same,Potency,[4],inactive
same,Potency,[20],inactive
same,Potency,[7],inactive
C=C(C)[C@H]1CC[C@]2(CO)CC[C@]3(C)[C@@H](CC[C@H]4[C@@]5(C)CC[C@@H](O)C(C)(C)[C@@H]5CC[C@@]43C)[C@H]12,Potency,[1],> 20.6 µM
O=C1C=CC(=O)c2c1ccc1c2ccc2ccccc21,Potency,[1],> 20.6 µM
C#C[C@]1(O)CC[C@@H]2[C@H]3CCc4cc(OC)ccc4[C@@H]3CC[C@@]21C,Potency,[1],> 20.6 µM
CS(=O)(=O)Nc1cccc(-c2nc(Nc3ccc(F)cc3)c3ccccc3n2)c1,Potency,[1],> 46 µM
C[C@H](CCC(=O)O)[C@H]1CC[C@@H]2[C@@H]3[C@@H](O)C[C@H]4C[C@@H](O)CC[C@@]4(C)[C@H]3CC[C@@]21C,outcome,[8],inactive
same,Potency,[2],inactive
same,Potency,[9],inactive
same,Potency,[10],inactive
same,Potency,[11],inactive
same,Potency,[12],inactive
same,Potency,[3],inactive
same,Potency,[18],inactive
same,Potency,[4],inactive
same,Potency,[19],inactive
same,Potency,[5],inactive
same,Potency,[13],inactive
same,Potency,[14],inactive
same,Potency,[6],inactive
same,Potency,[20],inactive
same,Potency,[15],inactive
same,Potency,[7],inactive
same,Potency,[16],inactive
same,Potency,[17],inactive
NC[C@@H]1O[C@H](O[C@H]2[C@H](O)[C@H](O[C@@H]3O[C@H](CO)[C@@H](O)[C@H](N)[C@@H]3O)[C@@H](N)C[C@H]2N)[C@@H](O)[C@H](O)[C@@H]1O,Potency,[1],> 20.6 µM
same,outcome,[8],inactive
same,Potency,[2],inactive
same,Potency,[9],inactive
same,Potency,[10],inactive
same,Potency,[11],inactive
same,Potency,[12],inactive
same,Potency,[3],inactive
same,Potency,[18],inactive
same,Potency,[4],inactive
same,Potency,[19],inactive
same,Potency,[5],inactive
same,Potency,[13],inactive
same,Potency,[14],inactive
same,Potency,[6],inactive
same,Potency,[20],inactive
same,Potency,[15],inactive
same,Potency,[7],inactive
same,Potency,[16],inactive
same,Potency,[17],inactive
Nc1ncn([C@H]2O[C@@H](CO)[C@@H](O)[C@@H]2O)c(=O)n1,Potency,[1],> 20.6 µM
CCCCC[C@H](O)/C=C\[C@@H]1[C@H](O)CC(=O)[C@@H]1CCCCCCC(=O)O,Potency,[1],> 20.6 µM
same,outcome,[8],inactive
same,Potency,[2],inactive
same,Potency,[9],inactive
same,Potency,[11],inactive
same,Potency,[12],inactive
same,Potency,[3],inactive
same,Potency,[18],inactive
same,Potency,[4],inactive
same,Potency,[19],inactive
same,Potency,[5],inactive
same,Potency,[15],inactive
same,Potency,[7],inactive
same,Potency,[16],inactive
same,Potency,[17],inactive
CC(C)(C)NC[C@H](O)COc1cccc2c1C[C@@H](O)[C@@H](O)C2,Potency,[1],> 20.6 µM
same,outcome,[8],inactive
same,Potency,[2],inactive
same,Potency,[9],inactive
same,Potency,[10],inactive
same,Potency,[11],inactive
same,Potency,[12],inactive
same,Potency,[3],inactive
same,Potency,[18],inactive
same,Potency,[4],inactive
same,Potency,[19],inactive
same,Potency,[5],inactive
same,Potency,[13],inactive
same,Potency,[14],inactive
same,Potency,[6],inactive
same,Potency,[20],inactive
same,Potency,[15],inactive
same,Potency,[7],inactive
same,Potency,[16],inactive
same,Potency,[17],inactive
COC(=O)[C@@H]1[C@@H]2C[C@H]3c4[nH]c5cc(OC)ccc5c4CCN3C[C@@H]2C[C@H](OC(=O)/C=C\c2cc(OC)c(OC)c(OC)c2)[C@H]1OC,Potency,[1],> 20.6 µM
same,outcome,[8],inactive
same,Potency,[11],inactive
same,Potency,[4],inactive
same,Potency,[14],5.1 µM (active)
same,Potency,[20],3.16 µM (active)
same,Potency,[17],3.16 µM (active)
COc1cc(N[C@@H](C)CCCN)c2ncccc2c1,Potency,[2],2.24 µM (active)
same,Potency,[9],3.16 µM (active)
same,Potency,[10],3.61 µM (active)
same,Potency,[11],4.55 µM (active)
same,Potency,[12],2.51 µM (active)
same,Potency,[3],1.26 µM (active)
same,Potency,[18],1.41 µM (active)
same,Potency,[19],0.891 µM (active)
same,Potency,[5],5.73 µM (active)
same,Potency,[13],0.642 µM (active)
same,Potency,[14],0.809 µM (active)
same,Potency,[6],2.24 µM (active)
same,Potency,[20],1 µM (active)
same,Potency,[15],1.41 µM (active)
same,Potency,[7],0.891 µM (active)
same,Potency,[16],1.78 µM (active)
same,Potency,[17],0.891 µM (active)
CC[C@H](C(=O)[C@H](C)[C@H](O)[C@H](C)CCc1ccc(C)c(O)c1C(=O)O)[C@H]1O[C@](CC)([C@@H]2CC[C@@](O)(CC)[C@H](C)O2)C[C@H]1C,Potency,[1],> 20.6 µM
Cc1cc2ccc(=O)oc2cc1OC[C@@H](O)C(C)(C)O,Potency,[1],> 46 µM
